The values that follow come from PubChem BioAssay (NCATS).

In assay [1] the target is Bile acid receptor (Homo sapiens) (UniProt Q96RI1). In words: qHTS assay for small molecule antagonists of farnesoid X receptor signaling (AID 588526). Also: % is scaled to controls: 0 for no effect and ±100 for the full control effect. As to conditions: HEK293T FXR-UAS-bla, beta-lactamase ratio, antagonist mode; series mostly up to 76.7 µM. Put shortly: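 Concentration-response titrations were fitted to the Hill equation for half-maximal inhibition and maximal response, with data normalised to 50 uM chenodeoxycholic acid and DMSO control wells. Cells: FXR-UAS-bla HEK293T, dialyzed FBS.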
Sequence of Bile acid receptor (Homo sapiens) (Q96RI1 whole entry, looked up): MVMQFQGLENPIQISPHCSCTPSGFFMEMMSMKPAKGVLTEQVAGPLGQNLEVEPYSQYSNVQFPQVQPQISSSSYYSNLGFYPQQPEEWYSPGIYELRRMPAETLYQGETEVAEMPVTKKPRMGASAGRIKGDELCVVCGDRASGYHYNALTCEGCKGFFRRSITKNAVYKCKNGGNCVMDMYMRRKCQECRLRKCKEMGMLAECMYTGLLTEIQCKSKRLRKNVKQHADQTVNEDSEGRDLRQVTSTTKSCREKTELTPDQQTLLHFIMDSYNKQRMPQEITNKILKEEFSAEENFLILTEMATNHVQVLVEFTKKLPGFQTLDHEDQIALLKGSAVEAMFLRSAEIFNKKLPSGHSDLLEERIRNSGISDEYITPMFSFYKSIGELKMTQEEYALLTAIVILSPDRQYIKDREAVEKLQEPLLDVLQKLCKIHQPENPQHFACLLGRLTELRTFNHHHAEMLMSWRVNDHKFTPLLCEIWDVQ
(In general: In qHTS, concentration-response curves come from the screen itself.)

For assay [2], the target named is Glucocorticoid receptor (Homo sapiens) (UniProt P04150). As to the kind of experiment: qHTS assay for small molecule agonists of glucocorticoid receptor signaling (AID 588532; active = well fitted curve in the direction sought with a large enough effect in the signal ratio, with a control signal flat; the % refers to the signal ratio;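 also: 100% = dexamethasone at 0.1 µM and 0% = DMSO only wells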). Conditions: HeLa MMTV-bla, beta-lactamase ratio, agonist, 18 h; stronger effect = higher value; percent of dexamethasone control, DMSO zero. Put shortly:
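MMTV-bla HeLa, beta-lactamase reporter; medium with 1% charcoal/dextran-stripped FBS; cpds up to 92 uM, 18 h, 37 C; CCF4 readout 460/530 nm; Hill fit → EC50, efficacy vs 0.1 uM dexamethasone = 100%.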

Assay [3] has the same target. In words: qHTS assay for small molecule antagonists of glucocorticoid receptor signaling (AID 588533; active = well fitted inhibition curve with a large enough effect in the signal ratio, with a control signal flat, not every such curve was filed as active; the % refers to the signal ratio;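 also: cells stimulated with 2 nM dexamethasone as agonist; % is scaled to controls: 0 for no effect and ±100 for the full control effect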). Conditions: HeLa MMTV-bla, GRE beta-lactamase ratio, antagonist mode, 18 h; series mostly up to 76.8 µM. Put shortly:
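Antagonist-mode qHTS: compound titrations added to GRE-bla HeLa cells, then dexamethasone 2 nM final; 18 h, 37 C. CCF4 FRET fluorescence normalized to dexamethasone and DMSO; IC50 from Hill fit.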

Assay [4] in a line: qHTS assay for small molecule antagonists of peroxisome proliferator-activated receptor delta signaling (AID 588535; active = well fitted inhibition curve with a large enough effect in the signal ratio, with a control signal flat, not every such curve was filed as active; the % refers to the signal ratio;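 as to max response: cells co-treated with a PPAR-delta agonist as stimulator during compound exposure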). Conditions: HEK293T PPARd-UAS-bla, beta-lactamase FRET ratio, 18 h; 460 nm channel. An outline of the steps:
(§1)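 Inhibition of PPAR-delta response element-driven beta-lactamase expression is measured in HEK293T cells exposed to a compound titration series for 18 hrs at 37 C. Half-maximal inhibition comes from Hill equation fitting.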

Assay [5] concerns the target Peroxisome proliferator-activated receptor delta (Homo sapiens) (UniProt Q03181). The assay is described as above. Conditions: HEK293T PPARd-UAS-bla, beta-lactamase FRET ratio, 18 h; series mostly up to 76.7 µM. An outline of the steps: as §1
Assay [6] deals with Peroxisome proliferator-activated receptor gamma (Homo sapiens) (UniProt P37231). In words: qHTS assay for small molecule agonists of peroxisome proliferator-activated receptor gamma signaling (AID 588536; active = well fitted curve in the direction sought with a large enough effect in the signal ratio, with a control signal flat, not every such curve was filed as active; the % refers to the signal ratio;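 also: 0% = DMSO basal wells and 100% = rosiglitazone at 2 µM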). Conditions: HEK293 PPARg-UAS-bla, beta-lactamase ratio, 16 h, percent of rosiglitazone response, DMSO as zero; series mostly up to 76.7 µM. Put shortly:
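Compound treatment: 16 h, 37 C, HEK293 GeneBLAzer cells. Detection: CCF4, 2 h RT. Values: Hill-fit EC50, efficacy as % of 2 uM rosiglitazone.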

For assay [7] the target is unchanged. As to the kind of experiment: qHTS assay for small molecule antagonists of peroxisome proliferator-activated receptor gamma signaling (AID 588537; active = well fitted inhibition curve with a large enough effect in the signal ratio, with a control signal flat, not every such curve was filed as active; the % refers to the signal ratio;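 also: reporter cells co-stimulated with 50 nM rosiglitazone agonist during compound treatment; % of control where 0% means no effect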). Conditions: HEK293 PPARg-UAS-bla, beta-lactamase ratio, antagonist mode; series mostly up to 76.8 µM. An outline of the steps: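 Compounds are tested as concentration series for inhibition of rosiglitazone-driven (50 nM) reporter expression in GeneBLAzer PPAR-gamma-UAS-bla HEK293 cells. After 16 h at 37 C, CCF4 substrate is added for 2 h at room temperature and blue/green fluorescence is measured.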

The target of assay [8] is Vitamin D3 receptor (Homo sapiens) (UniProt P11473). As to the kind of experiment: qHTS assay for small molecule antagonists of vitamin D receptor signaling (AID 588541).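 Also: receptor activated by calcitriol during compound treatment; % is scaled to controls: 0 for no effect and ±100 for the full control effect.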 As to conditions: HEK293T VDR-UAS-bla, beta-lactamase ratio, antagonist mode; series mostly up to 76.7 µM. Put shortly:
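VDR-UAS-bla HEK293T cells (2000/well, 2% charcoal-stripped FBS) were treated with titrated compounds plus 1-alpha,25-dihydroxyvitamin D3 (50 nM or 3 nM final) for 16 h at 37 C. CCF4 beta-lactamase fluorescence was read; Hill fits gave IC50.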

Assay [9] shares this target. In words: qHTS assay for small molecule agonists of vitamin D receptor signaling (AID 588543).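 Also: 0% = DMSO basal and 100% = reference agonist control.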 Conditions: HEK293T VDR-UAS-bla, beta-lactamase ratio, 16 h; series mostly up to 76.8 µM. Put shortly:
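qHTS in agonist mode: compound titrations stimulate a VDR-driven β-lactamase reporter in HEK293T cells over 16 h at 37 °C. Response normalized to 50 nM 1α,25-dihydroxyvitamin D3 = 100%, DMSO = 0%; Hill fitting gives EC50 and maximal response.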

Assay [10] can be described thus: qHTS assay for small molecule agonists of retinoid X receptor alpha signaling (AID 588544).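 As to activation: 0% = DMSO basal wells and 100% = reference agonist.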 Conditions: HEK293T RXRa-UAS-bla, beta-lactamase reporter, 18 h; 530 nm emission.
Assay [11] has as its target Retinoic acid receptor RXR-alpha (Homo sapiens) (UniProt P19793). The description is as above. Conditions: HEK293T RXRa-UAS-bla, beta-lactamase reporter, 18 h; series mostly up to 76.7 µM.
Assay [12] has as its target Thyroid hormone receptor beta (Homo sapiens) (UniProt P10828). As to the kind of experiment: qHTS assay for small molecule agonists of thyroid hormone receptor beta signaling (AID 588545).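 Also: 0% = DMSO only and 100% = 10 nM T3.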 As to conditions: TR-UAS-bla GripTite HEK 293, beta-lactamase ratio, agonist mode, 18 h, percent of T3 response, DMSO as zero; series mostly up to 76.7 µM. Put shortly: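 Efficacy and EC50 values derive from Hill fits of qHTS titration data, normalized to 10 nM T3 and DMSO-only wells. HEK 293 reporter cells were stimulated for 18 hrs at 37 C, with beta-lactamase activity measured by CCF4 fluorescence.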

Assay [13] is described as follows: qHTS assay for small molecule antagonists of retinoid X receptor alpha signaling (AID 588546; active = well fitted inhibition curve with a large enough effect in the signal ratio, with a control signal flat, not every such curve was filed as active; the % refers to the signal ratio;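 also: cells stimulated with 9-cis-retinoic acid as agonist; % is scaled to controls: 0 for no effect and ±100 for the full control effect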). As to conditions: HEK293T RXRa-UAS-bla, beta-lactamase ratio, antagonist mode; measured here: W530 green channel, cytotoxicity proxy. Put shortly:
(§2)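 Beta-lactamase reporter inhibition, read as CCF4 fluorescence ratio (ex 405, em 460/530 nm) after 2 h at RT. HEK293T UAS-bla cells, 2500/well, were stimulated with 9-cis-RA at 500 or 100 nM final alongside test compound for 18 h at 37 C.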

Assay [14] concerns the target Retinoic acid receptor RXR-alpha (Homo sapiens) (UniProt P19793). The assay is described as above. As to conditions: HEK293T RXRa-UAS-bla, beta-lactamase ratio, antagonist mode. Put shortly:
as §2

The target in assay [15] is Thyroid hormone receptor beta (Homo sapiens) (UniProt P10828). In words: qHTS assay for small molecule antagonists of thyroid hormone receptor beta signaling (AID 588547; active = well fitted inhibition curve with a large enough effect in the signal ratio, with a control signal flat, not every such curve was filed as active; the % refers to the signal ratio). As to conditions: TR-UAS-bla HEK293, beta-lactamase ratio, antagonist mode, 18 h. Put shortly:
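TR-UAS-bla GripTite HEK293 cells in 2% charcoal/dextran FBS medium were preincubated 4 h at 37 C, given compound (0.59 nM to 92 uM) plus 0.4 nM T3 (final) for 18 h, then CCF4 for 2 h at RT; Hill fit gave IC50.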

In assay [16] the target is Voltage-gated inwardly rectifying potassium channel KCNH2 (Homo sapiens) (UniProt Q12809). In words: qHTS Assay for Small Molecule Inhibitors of the Human hERG Channel Activity (AID 588834; active = well fitted inhibition curve with a large enough effect;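 also: U2OS cells transduced with hERG by BacMam; top concentration of the series differs between compounds; % is scaled to controls: 0 for no effect and ±100 for the full control effect; lower thallium flux fluorescence means stronger hERG block; nearly all actives have a fitted effect of over 50% in size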). As to conditions: U2OS BacMam hERG, FluxOR thallium flux fluorescence; series mostly up to 46.1 µM. Put shortly:
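Cells were infected with hERG-BacMam virus for 4 hrs at room temperature, grown overnight, then seeded at 2000/well. After dye loading and roughly 10 min compound treatment, thallium influx was triggered and fluorescence recorded.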

The target of assay [17] is Estrogen receptor (Homo sapiens) (UniProt P03372). In words: qHTS assay for small molecule antagonists of estrogen receptor alpha signaling (AID 588513; active = well fitted curve in the direction sought with a large enough effect in the signal ratio, with a control signal flat, not every such curve was filed as active; the % refers to the signal ratio; also: % is scaled to controls: 0 for no effect and ±100 for the full control effect). As to conditions: ER-alpha-UAS-bla HEK293, beta-lactamase ratio, antagonist mode; series mostly up to 76.9 µM. An outline of the steps: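 Cells were plated at 5000/well and incubated 4 h at 37 C. Compounds were added as 1:2 dilution series, duplicates. 17-beta-estradiol (0.5nM final) was added for 18 h before CCF4 detection.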
Sequence of Estrogen receptor (Homo sapiens) (P03372 whole entry, looked up): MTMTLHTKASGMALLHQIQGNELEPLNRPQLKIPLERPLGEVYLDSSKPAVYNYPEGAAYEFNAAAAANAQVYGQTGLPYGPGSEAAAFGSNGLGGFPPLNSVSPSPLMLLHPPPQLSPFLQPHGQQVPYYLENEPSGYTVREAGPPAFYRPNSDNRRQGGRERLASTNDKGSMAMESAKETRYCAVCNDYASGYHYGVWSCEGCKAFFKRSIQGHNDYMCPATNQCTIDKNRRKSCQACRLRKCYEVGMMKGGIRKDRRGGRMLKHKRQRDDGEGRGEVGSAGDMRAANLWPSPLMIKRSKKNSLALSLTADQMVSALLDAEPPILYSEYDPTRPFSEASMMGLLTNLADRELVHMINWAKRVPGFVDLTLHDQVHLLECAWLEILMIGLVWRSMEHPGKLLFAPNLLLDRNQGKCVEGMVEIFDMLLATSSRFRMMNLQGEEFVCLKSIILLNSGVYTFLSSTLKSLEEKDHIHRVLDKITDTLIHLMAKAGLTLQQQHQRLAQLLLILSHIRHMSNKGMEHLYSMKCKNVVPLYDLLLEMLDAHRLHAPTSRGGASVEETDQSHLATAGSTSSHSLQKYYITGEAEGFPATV

Assay [18] has the same target. As to the kind of experiment: qHTS assay for small molecule agonists of estrogen receptor alpha signaling (AID 588514).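 Also: 0% = vehicle only and 100% = reference agonist; nearly all actives have a fitted effect of over 70% in size.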 Conditions: ER-alpha-UAS-bla HEK293, beta-lactamase ratio, 18 h; series mostly up to 76.8 µM. Put shortly:
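Efficacy is expressed against 20 nM 17-beta-estradiol (100%) and DMSO basal (0%); EC50 from Hill equation. Assay: beta-lactamase reporter in ER-alpha-UAS-bla HEK 293 cells, 18 h compound incubation, CCF4 detection.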

In assay [19] the target is Androgen receptor (Homo sapiens) (UniProt P10275). In words: qHTS assay for small molecule agonists of androgen receptor signaling (AID 588515; active = well fitted curve in the direction sought with a large enough effect in the signal ratio, with a control signal flat; the % refers to the signal ratio; also: % is scaled to controls: 0 for no effect and ±100 for the full control effect). As to conditions: AR-UAS-bla HEK293, beta-lactamase ratio, agonist 16 h; stronger effect = higher value. Put shortly:
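Stimulation of an AR-responsive β-lactamase reporter in GripTite HEK293 cells was measured after 16 h compound exposure at 37 °C, via CCF4 fluorescence after 2 h RT. EC50 from Hill fits, normalized to R1881 at 30 nM.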

Where “and” joins values, the source holds several entries; their conditions need not be identical. Equal values may be shown once. Inconclusive results are not listed. Calls of active or inactive are those of the source. Unless noted, calls follow the shape of the full dose curve.

Sequence of Retinoic acid receptor RXR-alpha (Homo sapiens) (P19793 whole entry, looked up): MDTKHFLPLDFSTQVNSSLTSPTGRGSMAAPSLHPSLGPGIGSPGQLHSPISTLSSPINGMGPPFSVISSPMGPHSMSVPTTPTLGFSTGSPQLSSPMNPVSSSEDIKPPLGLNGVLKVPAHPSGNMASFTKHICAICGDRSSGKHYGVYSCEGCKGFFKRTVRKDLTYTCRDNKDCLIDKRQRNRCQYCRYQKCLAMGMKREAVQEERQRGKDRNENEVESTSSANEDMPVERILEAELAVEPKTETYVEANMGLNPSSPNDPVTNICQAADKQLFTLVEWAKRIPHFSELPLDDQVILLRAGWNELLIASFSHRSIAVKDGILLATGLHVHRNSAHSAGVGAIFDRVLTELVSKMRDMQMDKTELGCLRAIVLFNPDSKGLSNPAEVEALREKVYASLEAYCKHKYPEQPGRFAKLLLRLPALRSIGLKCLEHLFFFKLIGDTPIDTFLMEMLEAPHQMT
Sequence of Peroxisome proliferator-activated receptor gamma (Homo sapiens) (P37231 whole entry, looked up): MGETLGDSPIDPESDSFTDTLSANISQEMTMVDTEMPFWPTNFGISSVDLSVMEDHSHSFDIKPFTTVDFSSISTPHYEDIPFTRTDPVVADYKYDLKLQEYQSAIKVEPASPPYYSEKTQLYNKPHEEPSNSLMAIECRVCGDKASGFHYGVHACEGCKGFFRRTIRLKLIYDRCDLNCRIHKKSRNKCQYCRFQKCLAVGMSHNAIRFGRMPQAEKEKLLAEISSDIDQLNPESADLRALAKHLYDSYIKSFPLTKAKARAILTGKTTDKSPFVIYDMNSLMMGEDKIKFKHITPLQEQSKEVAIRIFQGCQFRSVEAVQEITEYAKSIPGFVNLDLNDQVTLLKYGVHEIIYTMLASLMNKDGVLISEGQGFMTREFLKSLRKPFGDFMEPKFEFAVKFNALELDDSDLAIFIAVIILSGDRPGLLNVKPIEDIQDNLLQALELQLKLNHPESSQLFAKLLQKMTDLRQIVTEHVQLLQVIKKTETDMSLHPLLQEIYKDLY
Sequence of Glucocorticoid receptor (Homo sapiens) (P04150 whole entry, looked up): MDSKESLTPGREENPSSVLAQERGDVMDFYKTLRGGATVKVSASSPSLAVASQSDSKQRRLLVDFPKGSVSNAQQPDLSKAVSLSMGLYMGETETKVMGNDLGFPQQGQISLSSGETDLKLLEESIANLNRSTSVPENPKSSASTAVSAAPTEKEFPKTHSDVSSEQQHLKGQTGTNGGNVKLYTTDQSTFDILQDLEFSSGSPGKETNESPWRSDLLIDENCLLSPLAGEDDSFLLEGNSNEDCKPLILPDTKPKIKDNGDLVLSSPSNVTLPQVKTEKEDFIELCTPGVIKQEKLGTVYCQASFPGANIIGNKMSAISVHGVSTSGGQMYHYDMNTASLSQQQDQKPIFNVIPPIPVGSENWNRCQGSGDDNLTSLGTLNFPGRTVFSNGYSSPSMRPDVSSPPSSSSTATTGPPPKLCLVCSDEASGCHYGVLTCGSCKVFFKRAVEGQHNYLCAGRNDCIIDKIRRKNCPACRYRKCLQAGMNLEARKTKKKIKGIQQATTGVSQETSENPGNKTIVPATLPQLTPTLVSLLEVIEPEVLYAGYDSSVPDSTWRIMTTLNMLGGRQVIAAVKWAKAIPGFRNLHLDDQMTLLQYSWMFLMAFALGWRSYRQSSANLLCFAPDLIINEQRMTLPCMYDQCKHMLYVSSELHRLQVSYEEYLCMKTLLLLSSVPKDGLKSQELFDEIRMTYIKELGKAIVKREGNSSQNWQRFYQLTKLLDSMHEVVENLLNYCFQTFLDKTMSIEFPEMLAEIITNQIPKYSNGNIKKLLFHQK
Sequence of Thyroid hormone receptor beta (Homo sapiens) (P10828 whole entry, looked up): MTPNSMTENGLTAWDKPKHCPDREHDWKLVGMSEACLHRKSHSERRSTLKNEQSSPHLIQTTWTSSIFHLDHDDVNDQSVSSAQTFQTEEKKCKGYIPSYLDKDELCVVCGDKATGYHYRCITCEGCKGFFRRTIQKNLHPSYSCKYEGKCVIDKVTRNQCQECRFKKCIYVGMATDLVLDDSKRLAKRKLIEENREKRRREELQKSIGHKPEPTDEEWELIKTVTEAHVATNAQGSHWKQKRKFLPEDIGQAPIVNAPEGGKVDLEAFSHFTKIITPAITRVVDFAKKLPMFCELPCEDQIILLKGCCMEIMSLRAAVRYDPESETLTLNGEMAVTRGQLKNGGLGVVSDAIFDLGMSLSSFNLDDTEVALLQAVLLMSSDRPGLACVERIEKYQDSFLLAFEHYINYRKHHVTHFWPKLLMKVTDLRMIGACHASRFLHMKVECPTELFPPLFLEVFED
Sequence of Peroxisome proliferator-activated receptor delta (Homo sapiens) (Q03181 whole entry, looked up): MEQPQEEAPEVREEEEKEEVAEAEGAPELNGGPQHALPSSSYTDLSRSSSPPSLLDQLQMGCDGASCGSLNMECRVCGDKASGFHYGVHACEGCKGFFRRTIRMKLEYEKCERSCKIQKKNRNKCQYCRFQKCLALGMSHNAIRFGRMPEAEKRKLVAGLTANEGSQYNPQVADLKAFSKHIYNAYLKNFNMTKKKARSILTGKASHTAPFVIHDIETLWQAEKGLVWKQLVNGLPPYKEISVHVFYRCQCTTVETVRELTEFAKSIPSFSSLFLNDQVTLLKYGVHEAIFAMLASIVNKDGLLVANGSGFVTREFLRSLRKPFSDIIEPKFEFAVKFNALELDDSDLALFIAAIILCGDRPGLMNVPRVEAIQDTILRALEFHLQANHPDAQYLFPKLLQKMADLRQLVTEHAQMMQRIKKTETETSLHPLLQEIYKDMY
Sequence of Vitamin D3 receptor (Homo sapiens) (P11473 whole entry, looked up): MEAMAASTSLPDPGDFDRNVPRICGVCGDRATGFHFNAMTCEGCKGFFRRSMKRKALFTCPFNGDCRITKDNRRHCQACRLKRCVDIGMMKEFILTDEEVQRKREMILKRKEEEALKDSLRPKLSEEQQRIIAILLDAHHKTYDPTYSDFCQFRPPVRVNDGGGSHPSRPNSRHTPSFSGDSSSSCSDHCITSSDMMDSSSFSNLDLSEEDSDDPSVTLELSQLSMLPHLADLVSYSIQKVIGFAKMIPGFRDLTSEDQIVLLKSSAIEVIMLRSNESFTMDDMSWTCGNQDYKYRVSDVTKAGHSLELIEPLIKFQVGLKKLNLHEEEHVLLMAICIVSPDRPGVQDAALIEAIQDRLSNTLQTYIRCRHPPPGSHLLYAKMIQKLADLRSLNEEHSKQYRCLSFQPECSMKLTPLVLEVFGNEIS

As to `O=C(OCc1ccccc1)c1ccccc1`, the result in [1], in assay [6], in assay [8], in assay [9], in [11] and in assay [12] was inactive. Also, the activation in assay [2] is -9.71% (inactive). Moreover, the Potency entry in assay [3], in [5], in assay [7] and in assay [16] was “inactive” each time. Moreover, the max response in [4] was 18.5%; in assay [10] it was 2.86%; in [13] it was -18.5%; in [14] it was -1.47% (inactive). Also, the activity change % (negative = inhibition) in assay [15] is 12.6% (inactive).

As to `C=CCCCCCCCCC(=O)O`, the outcome in [17], in assay [6], in assay [8], in assay [9], in [11] and in [12] was inactive. For the same molecule, the Potency entry in assay [18], in assay [3] and in assay [16] was “inactive” in each case. The activation in assay [2] is -3.95% (inactive). Besides, the max response in assay [10] was -10%; in assay [13] it was -3.51%; in assay [14], -16.4% (inactive). The activity change % (negative = inhibition) in [15] was -5.71% (inactive).

Consider `CC(C)NCC(O)COc1cccc2ccccc12` (centres undefined), for which the outcome in assay [1], in assay [6], in assay [8], in assay [9], in [11] and in assay [12] was inactive. Further, the max response in assay [4] is -13.8% and 28.5%; in assay [10], 16.9% and 0.479%; in assay [13] it was 8.19%; in assay [14] it was -18.2% (inactive). Besides, the Potency result in assay [5] and in [7] was “inactive” throughout. For the same molecule, the activity change % (negative = inhibition) in assay [15] is -9.73% (inactive) and -17.8% (inactive).

`CCCCCCCCCCCCCCCCCC(=O)O`: the result in assay [17], in [6] and in assay [11] was inactive. For the same molecule, the Potency entry in [18], in [7] and in assay [16] was “inactive” in each case. Moreover, the max response in assay [10] is 13.3% and -12.8% and -7.59%; in assay [13] it was -4.53% and -8.3% and -3.54%; in assay [14] it was -9.45% (inactive) and 1.81% (inactive) and 3.06% (inactive).

For the molecule `O=C(Nc1ccccc1)c1cc([N+](=O)[O-])ccc1Cl`, the outcome in assay [17], in assay [1] and in [12] was inactive. In addition, the Potency entry in [18], in assay [3], in [5] and in assay [16] was “inactive” throughout. In assay [2], the activation is -2.03% (inactive). Further, the max response in assay [4] was 15.1%; in assay [13] it was -9.1%; in assay [14] it was -13.8% (inactive). Also, the activity change % (negative = inhibition) in assay [15] was 9.48% (inactive).

Regarding `Nc1nc2ccc([N+](=O)[O-])cc2s1`, in assay [19], the activation was -6.41% (inactive). The max response is 42.6% in assay [4], 0.666% in [13] and 16.9% (inactive) in assay [14]. For the same molecule, the Potency entry in assay [5] and in assay [16] was “inactive” throughout. Also, the result in assay [6], in assay [8] and in assay [9] was inactive. For the same molecule, the activity change % (negative = inhibition) in assay [15] is -2.47% (inactive).
